Assay results taken from PubChem BioAssay (NCATS).
Results filed as inconclusive are left out. Where a call stands in place of a potency, no number is given. Active and inactive are the calls of the source. The call rests on the fitted dose curve; in most records, active means well fitted inhibition curve with a large enough effect; inconclusive means small, poorly fitted or top-dose-only effect; inactive means flat fitted curve, though single readings scatter.
Potency means the concentration at half of the fitted maximal effect.

The compounds below were run on DFO2036 (assay: qHTS profiling for inhibitors of Plasmodium falciparum proliferation (AID 504749; further: nearly all actives have a fitted effect of over 60% in size)). Conditions: P. falciparum in erythrocytes, SYBR Green DNA, 72 h; series mostly up to 28.7 µM.
Outline: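 SYBR Green fluorescence (ex 485 nm, em 535 nm) reports parasite DNA after 72 h compound exposure of infected red cells at 0.3% parasitemia, 2.5% hematocrit; signal normalized to 0.29 uM artemisinin and vehicle wells.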
`O=[N+]([O-])c1ccccc1` was tested, and the Potency was “inactive”. In the case of `O=C1CC[C@@]2(O)C3Cc4ccc(O)c5c4C2(CCN3CC2CC2)[C@H]1O5` (stereo partly specified), the Potency was “inactive”. For `O=C/C=C/c1ccccc1`, the Potency was “inactive”. In the case of `CCNC(C)Cc1cccc(C(F)(F)F)c1` (stereo unspecified), the Potency was “inactive”. `CC1CCC(C(C)C)C(OC(=O)c2ccccc2N)C1` (stereo unspecified) was tested, and the Potency was “inactive”. In the case of `CCOP(=O)(OCC)O/C(=C/Cl)c1ccc(Cl)cc1Cl`, the Potency was “inactive”. For `c1csc(C2(N3CCCCC3)CCCCC2)c1`, the Potency was “inactive”. For `CCN(CC)C(=O)/C(Cl)=C(\C)OP(=O)(OC)OC`, the Potency was “inactive”. With `c1ccc(C2(N3CCCC3)CCCCC2)cc1` the Potency was 10 µM (active). `[Cl-].[Cl-].[Hg+2]` was tested, and the Potency was 11.2 µM (active). With `CCC1(CC)C(=O)NC(=O)N(C)C1=O` the Potency was “inactive”. For `c1cc2c(c(NC3=NCCN3)c1)CCCC2`, the Potency was “inactive”. In the case of `CCC1C(C)=NN=C(c2ccc(OC)c(OC)c2)c2cc(OC)c(OC)cc21` (stereo unspecified), the Potency was “inactive”. `CCC(=O)O[C@@](Cc1ccccc1)(c1ccccc1)[C@@H](C)CN(C)C` was tested, and the Potency was “inactive”. For `C=CCC1(C(C)CCC)C(=O)N=C(S)NC1=O` (stereo unspecified), the Potency was “inactive”. For `F/C(COc1ccc2c(c1)[nH]c1ccccc12)=C1/CN2CCC1CC2`, the Potency was 11.2 µM (active). In the case of `Oc1cccc[c]1[Hg][Cl]`, the Potency was 5.62 µM (active). With `C[C@H]1CCC[C@H](O)CCCCCc2cc(O)cc(O)c2C(=O)O1` the Potency was “inactive”. In the case of `ClC1C(Cl)C(Cl)C(Cl)C(Cl)C1Cl` (stereo unspecified), the Potency was “inactive”. With `CCC1(c2ccccc2)C(=O)NC(=O)N(C)C1=O` (stereo unspecified) the Potency was “inactive”. `CCCCCCCCCC(=O)O[C@H]1CC[C@H]2[C@@H]3CCC4=CC(=O)CC[C@]4(C)[C@H]3CC[C@]12C` was tested, and the Potency was “inactive”.
